Source: PubChem (National Center for Advancing Translational Sciences (NCATS))
In the library only some 3.7% were active in any assay of this set; here they are far more common.
PTAP-TSG101 blk – qHTS Validation Assay for Inhibitors of HIV-1 Budding by Blocking the Interaction of PTAP/TSG101: Sytravon Library Screen; Tumor susceptibility gene 101 protein (Homo sapiens), Q99816; Potency, µM (top dose mostly 115 µM), actives largely listed as inhibitors; AID 1347069, 2019; Fluorescence polarization, FITC-PTAP peptide/Tsg101, 20 min; 44,000 tested, under 10 active; note: potency is the fitted concentration of half-maximal effect; 0% is about no effect
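The Tsg101 binding domain, at 10 uM final, is mixed with compound and a FITC peptide bearing the PTAP motif (50 nM final). After 20 min at r.t., polarization is measured; actives defined by CRC class, efficacy cut-off 60% inhibition.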
GPR32 ag – qHTS for Agonists of Human Resolvin D1 Receptor DRV1. Probable G-protein coupled receptor 32 (Homo sapiens), O75388. CHO-K1 GPR32 beta-arrestin PathHunter luminescence, 90 min; zero percent set by DMSO-only wells. activation, % at 76.9 µM. 48,000 tested, 2.5% active;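 active = activation of at least 60% and not above a set upper limit, about 1 call in 100 departs from these limits; inconclusive = activation of 40% to 60%, or above that upper limit; inactive = activation under 40%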; note: 0% is about no effect
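Beta-arrestin recruitment read-out: luminescence from complemented beta-Gal in CHO-K1 GPR32 PathHunter cells, measured 1 h after detection reagent at ambient temperature following 90 min compound exposure at 37 °C; DMSO served as basal (EC0) control.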
HTT prom inh – Primary qHTS for Identification of Small Molecule Inhibitors of Huntingtin Promoter Activity; HEK293 HTT promoter firefly luciferase reporter, 24 h; Potency, µM (highest dose often 57.5 µM), for the others: at the highest dose activity change, negative = inhibition, actives largely listed as inhibitors; 48,000 tested, 0.93% active; AID 1508623, 2021; note: potency is the fitted concentration of half-maximal effect; nearly all actives have a fitted effect of over 50% in size
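Luminescence was read after Dual-Glo reagent and a 10 min room-temperature incubation. Values were normalized to vehicle (0% activity) and zero RLU (-100% activity). Reporter HEK293 cells had been exposed to compounds (up to 57.5 uM final) for 24 h.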
GALK inh – qHTS Assay for Inhibitors of Human Galactokinase (GALK): NCGC Sytravon Library Screen; Potency, µM (highest dose often 57.5 µM), for the others: at the top dose activity, negative = inhibition, hits mostly inhibitors; 44,000 tested, under 10 active; P51570; recombinant GALK, Kinase-Glo ATP luminescence, 1 h;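 note: plate controls were full GALK reaction for no effect and reaction lacking GALK for full effect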
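Luminescent ATP-depletion readout (Kinase-Glo Plus) after 1 h room-temperature incubation of human GALK (5 nM) with galactose 100 µM and ATP 35 µM, pH 8.0 HEPES/Mg2+ buffer; compounds tested in qHTS format.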
HTT-AS act – Primary qHTS for Identification of Small Molecule Activators of Huntingtin-Antisense Promoter Activity. AID 1508624, 2021. HEK293 HTT-AS promoter firefly luciferase reporter, 24 h; response scale: percent change from vehicle, -100% = no light. 48,000 tested, 0.24% active. Potency, µM (titrated, usually from 57.5 µM), inactives show top-dose activity change, positive = activation, actives largely listed as activators; note: potency is the fitted concentration of half-maximal effect; nearly all actives have a fitted effect of over 55% in size
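Firefly luciferase signal from promoter-reporter HEK293 cells was scaled between vehicle (0%) and zero RLU (-100%). Compounds were tested at final concentrations of up to 57.5 uM over 24 h at 37 degrees C. PTC124 at 50 uM final served as control inhibitor.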
B2AR arrestin ag – qHTS assay of beta-arrestin-biased ligands of beta2-adrenergic receptor: NCGC Sytravon Library Screen; 44,000 tested, under 10 active; Beta-2 adrenergic receptor (Homo sapiens), P07550; HTLA Tango cells, beta-arrestin recruitment, luciferase luminescence, 18 h; Potency, µM (top dose mostly 46.1 µM), most hits filed as activators;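 note: potency is the fitted concentration of half-maximal effect; 0% = DMSO and full agonism = EC100 isoproterenol or metaproterenol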
Target sequence (P07550 whole entry, looked up): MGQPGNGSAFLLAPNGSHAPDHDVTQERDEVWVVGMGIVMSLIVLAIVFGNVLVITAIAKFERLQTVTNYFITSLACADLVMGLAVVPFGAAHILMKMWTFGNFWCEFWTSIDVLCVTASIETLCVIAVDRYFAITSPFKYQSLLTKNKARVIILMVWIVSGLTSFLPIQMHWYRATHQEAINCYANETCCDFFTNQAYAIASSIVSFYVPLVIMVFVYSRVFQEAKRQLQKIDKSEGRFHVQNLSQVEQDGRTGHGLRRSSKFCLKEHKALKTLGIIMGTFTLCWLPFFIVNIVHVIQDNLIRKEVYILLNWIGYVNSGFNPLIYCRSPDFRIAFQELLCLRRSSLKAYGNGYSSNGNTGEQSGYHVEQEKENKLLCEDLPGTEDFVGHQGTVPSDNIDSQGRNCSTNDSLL
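Tango cells (recombinant beta2-AR, beta-arrestin, tTA-driven luciferase), 1500/well in DMEM 1% FBS, treated 18 h at 37 °C with compounds up to 46 µM; luciferin mix added, luminescence read after 15 min; %activity curves fitted and curve-classed.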
* hit, by the source's call; i = inactive; ? = inconclusive; / = no result shown. Unless noted, calls come from the whole dose curve; as a rule, active = well fitted curve in the direction sought with a large enough effect; inconclusive = small, poorly fitted or top-dose-only effect, or another doubt; inactive = no such curve, though single readings can be large; an effect the other way counts as inactive or inconclusive.

SMILES | PTAP-TSG101 blk | GPR32 ag | HTT prom inh | GALK inh | HTT-AS act | B2AR arrestin ag
O=C(CCc1ccccc1)NCCc1csc(-c2cccc(F)c2)n1 | i | 85* | -26% | -3% | -12% | i
CSc1ccc(CCNc2ncnc3onc(C)c23)cc1 | i | 33 | 1µM* | 1% | -79% | i
CCOc1ccc(-c2cc(CCCC(=O)NCCc3ccc(OCC)c(OCC)c3)no2)cc1 | i | 8 | ? | -3% | -80% | i
COc1ccc(Nc2cc(-c3cnc(N)nc3)nc(N3CCOCC3)n2)cn1 | / | / | ? | / | -34% | /
COc1ccc(-n2c(=O)c3ccc(C(=O)NCc4ccc(C)cc4)cc3n(CC(=O)Nc3ccc(C)cc3)c2=O)cc1 | i | -3 | -26% | -1% | -36% | i
CC(C)(C)OC(=O)Nc1ccc(-c2cc(C(=O)NCCCCCCC(=O)NO)no2)cc1 | / | / | -11% | / | -35% | /
Cc1cc(OCC(=O)N2CCC(c3nc4ccccc4s3)CC2)ccc1Cl | i | 78* | ? | 0% | -28% | i
C[C@H](NC(=O)Cc1cc(F)cc(F)c1)C(=O)N[C@@H]1C(=O)N(C)c2ccccc2-c2ccccc21 | / | / | -1% | / | -16% | /
COc1cccc(NC(=O)Cn2c(=O)oc3cc(S(=O)(=O)N4CCCCC4)ccc32)c1 | i | 116* | ? | 1% | -40% | i
Fc1ccc(N2CCN(c3ncnc4c3nc3n4CCCCC3)CC2)cc1 | i | 22 | 2.8µM* | 0% | -44% | i
CC(C)(CC(=O)NCc1ccc(Cl)cc1Cl)CC1=NS(=O)(=O)c2ccccc2N1 | i | 110* | 20µM* | -2% | -60% | i
Cn1nnnc1SCCNCc1cc(Br)ccc1OCc1ccccc1Cl | i | 75* | 28µM* | 8% | -52% | i
Cc1cc(NC(=O)CCNS(=O)(=O)c2ccc3c(c2)CCCC(=O)N3)ccc1Br | i | 100* | -28% | -1% | -16% | i
Cc1cc(CS(=O)(=O)c2ccccc2)cc(OCc2ccc(CN3CCC[C@H]3CO)cc2)c1 | / | / | 3% | / | -2% | /
CC(C)(C)OC(=O)N[C@H]1CCCCCC=C[C@@H]2C[C@@]2(C(=O)NS(=O)(=O)C2CC2)NC(=O)[C@@H]2C[C@@H](OC(=O)N3Cc4cccc(F)c4C3)CN2C1=O | / | / | -13% | / | -22% | /
CN(CC(=O)N(Cc1ccc(C2CCCCC2)cc1)c1ccc(C(=O)O)c(O)c1)S(=O)(=O)c1c(F)c(F)c(F)c(F)c1F | / | / | 32% | / | 20% | /
Cc1ccc(S(=O)(=O)Cc2nc(-c3ccc(C(=O)NCc4ccccc4)cc3)oc2C)cc1 | i | 77* | ? | 0% | -38% | i
Cc1noc(/C=C/c2ccccc2F)c1S(=O)(=O)N1CCC(C(=O)NCc2ccco2)CC1 | i | -22 | ? | 0% | -30% | i
Cc1cccc(CNC(=O)CN2C(=O)CCn3nc(-c4cn(C)c5ccccc45)cc32)c1 | i | 107* | -16% | 1% | -24% | i
CC(C)(C)c1ccc(C(=O)Nc2ccc(OCc3cc(=O)n4ccsc4n3)cc2)cc1 | i | 87* | -9% | 7% | -6% | i
CO[C@H]1C=CC=C(C)C(=O)NC2=CC(=O)C(NCCN(C)C)=C(C[C@@H](C)C[C@H](OC)[C@@H](O)[C@@H](C)C=C(C)[C@@H]1OC(N)=O)C2=O | / | / | ? | / | -92% | /
COc1cccc(CNC(=O)Cn2nc(-c3ccc(Cl)cc3)ccc2=O)c1 | i | 76* | -2% | -1% | -10% | i
O=C(COc1ccccc1)NCCc1csc(-c2ccc(F)cc2)n1 | i | 120* | -19% | -1% | -14% | i
